TDP1 block – qHTS Assay for Inhibitors of Tyrosyl-DNA Phosphodiesterase (TDP1) | Potency, µM (highest dose often 130 µM), inactives show at the highest dose activity change, negative = inhibition, actives largely listed as inhibitors | actives 0.28% (n = 350,000) | AID 485290, 2010 | recombinant TDP1, AlphaScreen DNA substrate cleavage; further: potency means the concentration at half of the fitted maximal effect; on the % scale 0 is the no-effect control and ±100 the full control effect; nearly all actives have a fitted effect of over 40% in size
Target sequence (Q9NUW8 whole entry, looked up): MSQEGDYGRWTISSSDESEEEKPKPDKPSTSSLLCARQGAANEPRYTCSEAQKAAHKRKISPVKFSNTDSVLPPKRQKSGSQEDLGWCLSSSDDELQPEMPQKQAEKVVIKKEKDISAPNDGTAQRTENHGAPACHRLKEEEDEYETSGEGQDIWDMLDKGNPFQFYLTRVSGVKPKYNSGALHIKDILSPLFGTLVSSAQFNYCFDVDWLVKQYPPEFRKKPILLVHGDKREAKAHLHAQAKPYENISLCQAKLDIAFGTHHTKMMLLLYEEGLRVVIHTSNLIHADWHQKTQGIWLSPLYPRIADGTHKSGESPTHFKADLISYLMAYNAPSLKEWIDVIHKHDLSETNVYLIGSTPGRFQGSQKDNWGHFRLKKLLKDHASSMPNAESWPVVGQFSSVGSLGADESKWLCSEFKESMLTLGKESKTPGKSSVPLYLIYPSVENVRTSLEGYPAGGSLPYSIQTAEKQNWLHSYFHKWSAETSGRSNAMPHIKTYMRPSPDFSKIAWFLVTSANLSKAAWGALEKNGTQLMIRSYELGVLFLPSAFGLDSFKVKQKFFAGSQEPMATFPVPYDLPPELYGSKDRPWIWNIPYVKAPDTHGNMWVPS
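Recombinant E. coli-expressed Tdp1 (1 nM) preincubated with compound 15 min at RT, then 5'-biotin/3'-phosphotyrosine-FITC DNA substrate (15 nM) added for 5 min. AlphaScreen beads (10 ug/ml) added, 10 min RT; tyrosine-FITC cleavage read as signal loss.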
DT40 TDP1 no CPT – qHTS for Inhibitors of human tyrosyl-DNA phosphodiesterase 1 (TDP1): qHTS in cells in absence of CPT. actives 15% (n = 420,000). DT40 Tdp1-/- hTDP1 cells, no CPT, ATP luminescence, 48 h. Potency, µM (titrated, usually from 46.2 µM), inactives show at the top dose activity change, negative = growth inhibition, hits mostly inhibitors; further: potency means the concentration at half of the fitted maximal effect; on the % scale 0 is the no-effect control and ±100 the full control effect; nearly all actives have a fitted effect of over 55% in size
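Cells were dispensed at 400 per well, compounds added by pin tool, plates incubated ≥48 hr at 37 °C, then CellTiter-Glo added for 30 min at room temperature before luminescence reading. Line: DT40 Tdp1-/- complemented with hTDP1; camptothecin omitted.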
HepG2 viability – qHTS for Inhibitors of TGF-b: Cytotox Counterscreen; actives 0.76% (n = 410,000); Potency, µM (series often up to 46.1 µM), for the others: top-dose activity change, negative = cytotoxicity, usual class: cytotoxic; HepG2 CAGA-GFP viability, ATP luminescence, 18 h; AID 588856, 2011; further: potency means the concentration at half of the fitted maximal effect
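HepG2 CAGA-GFP cells (1000/well, DMEM with 1% FBS) received compound, then TGF-beta at 500 pg/mL final, and were incubated 18 hours at 37 degrees C. Viability was read by CellTiter-Glo luminescence. Media-only wells were set as complete cell-killing and DMSO as no toxicity.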
TGFb inhibitor – qHTS for Inhibitors of TGF-b; HepG2 CAGA-GFP TGF-b/SMAD3 reporter, GFP fluorescence, 18 h; TGF-beta stimulated, 500 pg/mL final; actives 1.2% (n = 410,000); Potency, µM (series often up to 46.1 µM), inactives show at the highest dose activity, negative = inhibition, usual class: inhibitors; AID 588855, 2011; further: potency means the concentration at half of the fitted maximal effect; on the % scale 0 is the no-effect control and ±100 the full control effect; nearly all actives have a fitted effect of over 65% in size
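TGF-beta reporter screen: HEPG2 CAGA-GFP, 1% FBS, 500 pg/mL TGF-beta final, 18 h; per-cell GFP summed per well; curves fitted and categorized by class.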
DT40 TDP1 CPT – qHTS for Inhibitors of human tyrosyl-DNA phosphodiesterase 1 (TDP1): qHTS in cells in presence of CPT | chicken DT40 Tdp1-/-;hTDP1 cells + 20 nM CPT, ATP luminescence, 48 h | actives 12% (n = 420,000) | Potency, µM (doses to about 46.2 µM), for inactives: at the highest dose activity change, negative = growth inhibition, hits mostly inhibitors; further: potency means the concentration at half of the fitted maximal effect; on the % scale 0 is the no-effect control and ±100 the full control effect; nearly all actives have a fitted effect of over 55% in size
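Chicken DT40 Tdp1-/- cells stably complemented with human TDP1 were seeded at 400 cells/well in medium containing 20 nM camptothecin, exposed to pin-transferred compounds, and grown at 37 °C for at least 48 hr. Viability was read as ATP luminescence.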
IL-1B inflam inh – qHTS for Inhibitors of Inflammasome Signaling: IL-1-beta AlphaLISA Primary Screen; actives 4.7% (n = 360,000); activity change, % at 57.5 µM; THP-1 LPS/ATP IL-1B secretion, AlphaLISA, 16 h; stronger effect = lower value; in the data active means activity change below about -50%; inconclusive means mostly about -30% to -49%; further: on the % scale 0 is the no-effect control and ±100 the full control effect
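THP-1 cells pretreated 1 hr with compounds (up to 57.5 uM final), then stimulated with LPS (250 ng/mL final) plus ATP (1.25 mM final); secreted IL-1B measured by AlphaLISA after 16 hr, decreased signal indicating inhibition.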
Active calls of the source: *; i = inactive; ? = inconclusive; · = no result shown; [ ] = another dose, or the depositor's remark. Sampled rows, rich in hits. Any-hit rate of the full collection: about 19%. Unless noted, the call rests on the fitted dose curve; in most records, active means well fitted curve in the direction sought with a large enough effect; inconclusive means small, poorly fitted or top-dose-only effect, or another doubt; inactive means no such curve, though single readings can be large; an effect the other way counts as inactive or inconclusive.

SMILES | TDP1 block | DT40 TDP1 no CPT | HepG2 viability | TGFb inhibitor | DT40 TDP1 CPT | IL-1B inflam inh
Cc1onc(-c2ccccc2)c1C(=O)NC(=S)NNC(=O)c1cc(-c2ccc(F)cc2)n[nH]1 | -12% | 21µM* | -61% | -33% | ? | 3
COc1ccc(S(=O)(=O)N2c3cc(Cl)ccc3Oc3nc4ccccc4nc32)cc1 | 0% | 1.6µM* | -45% | -24% | 0.73µM* | 45
Cc1nn(-c2ccccc2)c(N)c1N=Nc1cccc(S(=O)(=O)N2CCOCC2)c1 | · | 16µM* | 11% | 2% | ? | -56*
COc1cc(CCC(=O)N2CCN(S(=O)(=O)c3ccc(C)c(C)c3)CC2)cc(OC)c1OC | 3% | -23% | -23% | -2% | ? | -7
COc1ccc(-c2cc(C(F)(F)F)nc(SCC(=O)N(C)Cc3cnn(C)c3C)n2)cc1OC | 5% | 16µM* | 8% | 27% | 16µM* | -4
O=C(NC1CC1)c1cccc(NC(=O)C2CC2)c1 | · | -11% | -6% | 11% | -3% | -4
Cc1ncoc1C(=O)NCc1nc(-c2cccc(NC(=O)c3ccccn3)c2)oc1C | · | ? | · | · | -6%[9.04 µM] | ·
O=C(NCCCn1ccnc1)c1ccc(OCC(F)(F)F)cc1 | · | 6% | -7% | -1% | 6% | 0
C/C(=N\NC1=NCCN1)c1ccccc1 | 6% | ? | -1% | 16% | 5% | -1
CCn1nc(C)c(CN2CCc3c([nH]c4ccccc34)C2c2ccc(F)c(OC)c2)c1C (stereo unspecified) | 3% | 12µM* | -28% | -26% | 29µM* | -15
COc1ccc(CN2CCN(Cc3csc(C(C)=O)c3)CC2CCO)c(C)c1C (stereo unspecified) | 0% | 10µM* | -39% | -28% | -10% | -16
COc1ccc(CNC(=O)Cn2c(=O)oc3cc(S(=O)(=O)N4CCC(C)CC4)ccc32)cc1 | 4% | 8.2µM* | -24% | ? | 8.2µM* | ·
CC(C)CCNc1nc(N)c([N+](=O)[O-])c(NCC2CCCO2)n1 (stereo unspecified) | 4% | ? | -14% | 0% | 15µM* | 28
CCN(CC)CCCn1c(-c2ccccc2)nc2c(N(CCOC)CCOC)nc(C)nc21 | 2% | · | · | · | · | ·
CCCCNC(=O)C[C@@H]1C[C@@]2(C(=O)OCC)CCCC=C2N(CCc2ccc(OC)c(OC)c2)C1=O | · | 18µM* | · | · | 1.5µM* | 4
CC(C)CO/N=C1/C[C@@H](O)[C@@H](O)[C@@H]2[C@@H]3C(=O)N(C(C)(C)C)C(=O)[C@H]3CC[C@@H]12 | 7%[21 µM] | · | · | · | · | ·
CCOc1ncccc1C(=O)Nc1ccc(OC)c(S(=O)(=O)N2CCOCC2)c1 | -1% | -2% | -1% | -1% | -16% | -2
N#Cc1cn(CCCOc2ccccc2)c2ccccc12 | -5% | 23µM* | 5% | 0% | 9.2µM* | -20
CC(=O)Nc1ccc(Br)c2ccccc12 | 3% | ? | -6% | -11% | -17% | 7
COC(=O)[C@@]12CCCN1[C@H](c1ccc(-c3ccc(Cl)c(Cl)c3)c(OC)c1)[C@H]1C(=O)N(C)C(=O)[C@H]12 | 5% | 23µM* | -25% | ? | 13µM* | ?
COc1ccc(N2CCN(C(=O)COC(=O)CCc3ccccc3)CC2)cc1 | 0% | -5% | -1% | 1% | 2% | 30
CC(CCc1ccccn1)C(=O)C(C)CCc1ccccn1 (stereo unspecified) | · | ? | 0% | -2% | ? | 0

From PubChem BioAssay
